Source: PubChem BioAssay
FBA Mtb inh: Mtb FBA enzyme inhibitors, primary screen, biochemical, fluorescence, strain H37Rv; purified M. tuberculosis FBA, fluorescence read-out; inhibition, % at 1 µM; hit rate 2.3% among 360,000; Fructose-bisphosphate aldolase (Mycobacterium tuberculosis (strain ATCC 25618 / H37Rv)), …; AID 588726, 2011; in the data active = inhibition above about 27%;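 also: 0% = vehicle and 100% = reference inhibitor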
Target sequence (P9WQA3 whole entry, looked up): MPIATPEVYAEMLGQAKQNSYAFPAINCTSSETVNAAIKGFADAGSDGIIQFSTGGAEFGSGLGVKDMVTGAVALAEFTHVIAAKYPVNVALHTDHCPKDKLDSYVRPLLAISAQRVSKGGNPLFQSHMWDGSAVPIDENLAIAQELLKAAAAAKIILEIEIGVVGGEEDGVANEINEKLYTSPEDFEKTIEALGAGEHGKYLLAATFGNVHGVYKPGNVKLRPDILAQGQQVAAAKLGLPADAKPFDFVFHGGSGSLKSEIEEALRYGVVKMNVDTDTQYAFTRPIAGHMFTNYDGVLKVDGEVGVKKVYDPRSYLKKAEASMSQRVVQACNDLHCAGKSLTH
BH1578 lux ind: inducers of Vibrio cholerae quorum light production without autoinducers, primary screen, BH1578 luxS cqsA deficient, single point. V. cholerae BH1578 lux reporter, luminescence, 6 h. activation, % at 18.7 µM. hit rate 0.16% among 350,000. AID 588436, 2011; in the data active = activation mostly above about 9.7%, no sharp cut-off
Mtb BioA inh: M. tuberculosis BioA enzyme inhibitors, primary screen, biochemical, plate reader, single point, HTS | inhibition, % at 9.99 µM | purified M. tuberculosis BioA enzyme | hit rate 0.096% among 360,000 | AID 602481, 2012; in the data active = inhibition above about 40%
GDH-TPI counter: GDH-TPI coupling enzyme inhibitors, primary screen, artefact control for M. tuberculosis FBA inhibitor project, biochemical, absorbance, full deck; inhibition, % at 4.8 µM; GDH-TPI coupled enzyme counterscreen, NADH absorbance; hit rate 1.2% among 360,000; AID 588335, 2011; in the data active = inhibition above about 30%;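 also: 0% = DMSO wells and 100% = wells lacking the enzyme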
An asterisk follows results filed as active; i = inactive; nt = no result given; + = active, no number. Shown are actives, neighbours in structure and some others; about 3% of the full set was active somewhere.

SMILES	FBA Mtb inh	BH1578 lux ind	Mtb BioA inh	GDH-TPI counter
COc1ccccc1-c1cc(C(=O)N/N=C/c2ccc(C)s2)c2ccccc2n1	-1	i	-6	37*
O=C(CN1CCN(Cc2ccccc2)CC1)N/N=C\C=C/c1ccco1	0	i	nt	43*
COc1ccc(/C=C2/C(=O)N=C(N)N2C)cc1OC	-1	17*	1	24
C[C@H](CO)N1C[C@H](C)[C@H](CN(C)C(=O)Nc2ccc3c(c2)OCO3)Oc2ncc(C#CCN(C)C)cc2C1=O	nt	nt	2	nt
Cn1c(=O)c2c(nc(N/N=C/c3cccnc3)n2Cc2ccccc2)n(C)c1=O	1	-1	nt	31*
CC(=O)O[C@]1(C(C)=O)CC[C@H]2[C@@H]3C[C@H](C)C4=CC(=O)CC[C@]4(C)[C@H]3CC[C@@]21C	0	0	35	-2
Cc1noc(C)c1S(=O)(=O)N(C)C[C@H]1Oc2ccc(NS(=O)(=O)c3ccccc3)cc2CC(=O)N([C@@H](C)CO)C[C@H]1C	nt	nt	-1	nt
COc1cc(/C=N/NC(=O)C(Cc2c[nH]c3ccccc23)NC(=O)OCc2ccccc2)cc([N+](=O)[O-])c1O (centres undefined)	-10	0	5	36*
CCCCNC(=S)N/N=C/c1cccc(OCC)c1O	1	0	-2	33*
COc1ccc(C2=NN3C(=O)c4c(ccc(OC)c4OC)C3C2)cc1 (centres undefined)	1	-4	1	36*
C[C@H](NC(=O)[C@H]1[C@H](CO)[C@H]2Cn3c(ccc(-c4cccnc4)c3=O)[C@H]2N1C)c1ccccc1	nt	nt	2	nt
Cc1c(N=Nc2c(O)n(Cc3ccccc3)c(=O)[nH]c2=O)c(=O)n(-c2ccccc2)n1C	-5	0	1	36*
Cc1cccc(C2=NN(c3ccc(Br)cc3)[C@@H](C(=O)N3CCOC3=O)[C@@H]2c2ccc(Cl)cc2)c1	70*	0	-2	1
O=C(C[C@H]1CC[C@@H]2[C@H](COC[C@H](O)CN2CC2CCCCC2)O1)NCc1ccc(F)cc1	nt	nt	2	nt
COc1ccc2cc3cc(C(=O)N4CCN(c5ccccn5)CC4)oc3nc2c1	2	i	-3	42*
C[C@H]1CN([C@@H](C)CO)C(=O)Cc2cc(NC(=O)Cn3cnnn3)ccc2O[C@H]1CN(C)Cc1ccc(Cl)c(Cl)c1	nt	nt	4	nt
Nc1ccc2ncccc2c1N	-4	i	-2	-3
CO[C@H]1CN(C)C(=O)c2cc(NC(=O)NC3CCCCC3)ccc2OC[C@H](C)N(C(C)=O)C[C@@H]1C	nt	nt	0	nt
C[C@H](CO)N1C[C@H](C)[C@H](CN(C)C(=O)CC2CC2)Oc2ncc(C#CC3(O)CCCC3)cc2C1=O	nt	nt	-1	nt
Cn1c2ccccc2c2cc(/C=C(\NC(=O)c3ccccc3)C(=O)O)ccc21	-3	i	-3	35*
O=c1oc2cc(O)ccc2c2c1CCCC2	+	nt	0	7
CCOC(=O)c1c(-c2ccccc2)oc2ccc(O)cc12	3	0	0	7
CCN=C1S/C(=C\c2ccc(-c3cccc(C(=O)O)c3)o2)C(=O)N1CC	5	i	nt	5
CC(C)NC(=O)N(C)C[C@H]1Oc2ccc(NS(=O)(=O)c3ccc(F)cc3)cc2C(=O)N([C@@H](C)CO)C[C@@H]1C	nt	nt	-3	nt
CCOCCCn1c(-c2ccc(Cl)cc2)n[nH]c1=S	4	nt	-1	-2
SMILES	FBA Mtb inh	BH1578 lux ind	Mtb BioA inh	GDH-TPI counter
CSc1ccc(/C=N/NC(=O)c2cccc(O)c2)cc1	2	1	1	49*
CCOC(=O)c1ccc(NC2=CC(=O)CC(c3ccco3)C2)cc1 (centres undefined)	1	-2	nt	60*
Cc1ccc(S(=O)(=O)c2cc3c(=O)n4ccccc4nc3n(CCc3ccccc3)c2=N)cc1	2	0	-1	0
C[C@@H]1CCCCO[C@H](CN(C)S(=O)(=O)c2cccs2)[C@H](C)CN([C@@H](C)CO)C(=O)c2cc(NC(=O)c3ccncc3)ccc2O1	nt	nt	1	nt
Oc1ccc(C(=Nc2ccccc2)c2ccccc2)c(O)c1	-2	i	-2	45*
NNC(=O)/C(=C/c1cccs1)NC(=O)c1ccccc1Cl	-3	0	-1	43*
O=C(N/N=C/c1cc(Br)c(O)c(Br)c1O)c1ccc2c(c1)OCCO2	19	0	-1	31*
C=C(C)CSc1nc(N)cc(=O)[nH]1	1	17*	1	-2
Cc1ccc(NC(=O)CC2=NC(=O)C(CC(=O)Nc3ccccc3F)S2)cc1 (centres undefined)	-3	-8	-1	32*
C[C@H]1CN([C@@H](C)CO)C(=O)c2cc(NS(C)(=O)=O)ccc2O[C@H]1CN(C)Cc1ccc(C(F)(F)F)cc1	nt	nt	-3	nt
CCC(=O)NC(=S)Nc1ccc(NC(=O)c2cc3ccccc3o2)c(OC)c1	1	i	nt	32*
COC(=O)/C=C1/S/C(=N/N=C/c2ccco2)NC1=O	-6	0	0	21
COc1cc(/C=N/NC(=O)C(=O)NCC2CCCO2)ccc1O (centres undefined)	-2	i	nt	38*
Cc1noc(C)c1S(=O)(=O)Nc1ccc2c(c1)C(=O)N([C@H](C)CO)C[C@@H](C)[C@@H](CN(C)CC1CC1)O2	nt	nt	0	nt
COc1ccc(-c2ccc(C(=O)NC3CCCCC3)c3occc23)c(C)c1	15	0	-2	3
O=c1c2ccccc2[nH]c(=S)n1CC1CCCO1 (centres undefined)	2	-1	0	6
CCOCCCNC(=S)N1CCCN(c2nc3c(C)c(C)ccc3cc2C#N)CC1	13	1	nt	-7
C[C@@H]1CN([C@@H](C)CO)C(=O)Cc2cc(NS(=O)(=O)c3ccccc3)ccc2O[C@H]1CN(C)CC1CCCCC1	nt	nt	0	nt
CN1CC2(Cc3c1ccc1ccccc31)C(=O)OC(C)(C)OC2=O	+	i	-1	7
CCNC(=S)N(CCCN(CC)CC)Cc1cc2cc3c(cc2[nH]c1=O)OCO3	24	0	9	22
CC(=O)c1ccc(NS(=O)(=O)c2ccc(N/C=C/C(=O)c3ccc(F)cc3)cc2)cc1	-2	0	nt	61*
CCOC(=O)c1cc2c(=O)n3ccccc3nc2n(Cc2ccco2)c1=NC(=O)c1ccccc1OC	+	0	19	24
O=C(C[C@@H]1CC[C@H](NC(=O)Nc2ccc(C(F)(F)F)cc2)[C@@H](CO)O1)NCCN1CCCC1	nt	nt	-3	nt
COc1cc2oc(=O)ccc2cc1-c1c(OC)ccc2ccc(=O)oc12	4	0	11	35*
CN1CCCC1CCNc1ccc2c(=O)c3ccccc3oc2c1 (centres undefined)	+	i	2	31*
O=C(Nc1ccc(-c2nc3ccc(NC(=O)c4cccs4)cc3[nH]2)cc1)c1cccs1	4	-1	nt	51*
CCOc1ccc(/C=N/NC(=S)Nc2c(C)cccc2C)cc1	2	i	-1	32*
Clc1ccccc1-c1ccc(/C=N/n2cnnc2)o1	1	0	-1	55*
O=C(O)c1cccc(-n2c(/C=C/c3ccccc3)nc3ccccc3c2=O)c1	1	-1	0	32*
